In ChEMBL document CHEMBL1961873, “Compounds: GSK PKIS; Assays: Nanosyn kinase panel” (2012):

Assays:
[1] = target: Serine/threonine-protein kinase 26 (Homo sapiens) (UniProt Q9P289); conditions: at 1 µM;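 further: mean inhibition of MST4 kinase activity, reported from the GSK PKIS inhibitor-set screening panel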
[2] = target: Serine/threonine-protein kinase PAK 1 (Homo sapiens) (UniProt Q13153); conditions: at 0.1 µM
[3] = target: Serine/threonine-protein kinase PAK 1 (Homo sapiens) (UniProt Q13153); conditions: at 1 µM
[4] = target: Serine/threonine-protein kinase PAK 2 (Homo sapiens) (UniProt Q13177); conditions: at 0.1 µM
[5] = target: Serine/threonine-protein kinase PAK 2 (Homo sapiens) (UniProt Q13177); conditions: at 1 µM
[6] = target: Serine/threonine-protein kinase PAK 3 (Homo sapiens) (UniProt O75914); conditions: at 0.1 µM
[7] = target: Serine/threonine-protein kinase PAK 3 (Homo sapiens) (UniProt O75914); conditions: at 1 µM
[8] = target: Serine/threonine-protein kinase PAK 5 (Homo sapiens) (UniProt Q9P286); conditions: at 0.1 µM
[9] = target: Serine/threonine-protein kinase PAK 5 (Homo sapiens) (UniProt Q9P286); conditions: at 1 µM
[10] = target: Serine/threonine-protein kinase PAK 6 (Homo sapiens) (UniProt Q9NQU5); conditions: at 0.1 µM
[11] = target: Serine/threonine-protein kinase PAK 6 (Homo sapiens) (UniProt Q9NQU5); conditions: at 1 µM
[12] = tested on: Tyrosine-protein kinase ABL1 (Homo sapiens), P00519 [E255K]; conditions: at 0.1 µM
[13] = tested on: Tyrosine-protein kinase ABL1 (Homo sapiens), P00519 [E255K]; conditions: at 1 µM
[14] = tested on: Tyrosine-protein kinase ABL1 (Homo sapiens), P00519 [H396P]; conditions: at 0.1 µM
[15] = tested on: Tyrosine-protein kinase ABL1 (Homo sapiens), P00519 [H396P]; conditions: at 1 µM
[16] = tested on: Tyrosine-protein kinase ABL1 (Homo sapiens), P00519 [M351T]; conditions: at 0.1 µM
[17] = tested on: Tyrosine-protein kinase ABL1 (Homo sapiens), P00519 [M351T]; conditions: at 1 µM
[18] = tested on: Tyrosine-protein kinase ABL1 (Homo sapiens), P00519 [Q252H]; conditions: at 0.1 µM
[19] = tested on: Tyrosine-protein kinase ABL1 (Homo sapiens), P00519 [Q252H]; conditions: at 1 µM
[20] = tested on: Tyrosine-protein kinase ABL1 (Homo sapiens), P00519 [T315I]; conditions: at 0.1 µM

Serine/threonine-protein kinase 26 (Homo sapiens), sequence (Q9P289 2-416 limits assumed): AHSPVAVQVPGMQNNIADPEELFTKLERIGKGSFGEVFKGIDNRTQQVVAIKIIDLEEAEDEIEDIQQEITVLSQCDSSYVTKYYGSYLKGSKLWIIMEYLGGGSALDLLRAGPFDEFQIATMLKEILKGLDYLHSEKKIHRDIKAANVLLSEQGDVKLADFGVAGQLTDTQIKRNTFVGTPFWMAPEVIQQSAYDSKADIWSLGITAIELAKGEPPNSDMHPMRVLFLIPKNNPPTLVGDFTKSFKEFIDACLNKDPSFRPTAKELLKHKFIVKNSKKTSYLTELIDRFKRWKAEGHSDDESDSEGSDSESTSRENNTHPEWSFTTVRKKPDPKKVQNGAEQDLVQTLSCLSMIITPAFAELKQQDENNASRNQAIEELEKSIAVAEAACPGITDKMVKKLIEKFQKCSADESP
Serine/threonine-protein kinase PAK 2 (Homo sapiens), sequence (Q13177 whole entry): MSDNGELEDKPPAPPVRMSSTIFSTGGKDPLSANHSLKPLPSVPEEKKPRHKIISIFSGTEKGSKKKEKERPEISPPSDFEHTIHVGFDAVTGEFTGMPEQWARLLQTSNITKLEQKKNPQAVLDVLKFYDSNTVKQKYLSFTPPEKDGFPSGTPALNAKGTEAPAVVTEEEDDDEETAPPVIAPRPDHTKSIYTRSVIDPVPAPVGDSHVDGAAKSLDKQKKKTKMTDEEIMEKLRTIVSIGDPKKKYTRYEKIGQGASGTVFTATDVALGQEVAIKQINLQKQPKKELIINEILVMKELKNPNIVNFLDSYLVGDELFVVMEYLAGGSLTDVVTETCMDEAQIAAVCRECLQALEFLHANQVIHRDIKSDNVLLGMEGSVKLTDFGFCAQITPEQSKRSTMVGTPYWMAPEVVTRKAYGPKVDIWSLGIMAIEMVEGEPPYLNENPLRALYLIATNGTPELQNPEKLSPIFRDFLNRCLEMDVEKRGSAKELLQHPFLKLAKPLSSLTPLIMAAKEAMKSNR
Serine/threonine-protein kinase PAK 1 (Homo sapiens), sequence (Q13153 whole entry): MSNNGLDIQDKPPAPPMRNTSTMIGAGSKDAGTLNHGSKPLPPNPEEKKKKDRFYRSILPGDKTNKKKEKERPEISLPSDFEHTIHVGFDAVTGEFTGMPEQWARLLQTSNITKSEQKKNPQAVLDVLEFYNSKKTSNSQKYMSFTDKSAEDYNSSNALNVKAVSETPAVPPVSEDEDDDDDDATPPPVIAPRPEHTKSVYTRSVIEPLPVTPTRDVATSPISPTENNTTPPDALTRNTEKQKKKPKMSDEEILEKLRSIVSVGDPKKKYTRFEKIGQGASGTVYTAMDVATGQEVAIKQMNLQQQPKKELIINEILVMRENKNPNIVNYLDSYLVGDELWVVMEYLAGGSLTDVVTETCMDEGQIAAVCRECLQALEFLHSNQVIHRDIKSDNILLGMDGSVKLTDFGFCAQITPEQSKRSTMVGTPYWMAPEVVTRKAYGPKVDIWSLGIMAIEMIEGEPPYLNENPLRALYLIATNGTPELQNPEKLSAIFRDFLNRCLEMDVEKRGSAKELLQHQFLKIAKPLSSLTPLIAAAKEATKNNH
Serine/threonine-protein kinase PAK 3 (Homo sapiens), sequence (O75914 whole entry, looked up): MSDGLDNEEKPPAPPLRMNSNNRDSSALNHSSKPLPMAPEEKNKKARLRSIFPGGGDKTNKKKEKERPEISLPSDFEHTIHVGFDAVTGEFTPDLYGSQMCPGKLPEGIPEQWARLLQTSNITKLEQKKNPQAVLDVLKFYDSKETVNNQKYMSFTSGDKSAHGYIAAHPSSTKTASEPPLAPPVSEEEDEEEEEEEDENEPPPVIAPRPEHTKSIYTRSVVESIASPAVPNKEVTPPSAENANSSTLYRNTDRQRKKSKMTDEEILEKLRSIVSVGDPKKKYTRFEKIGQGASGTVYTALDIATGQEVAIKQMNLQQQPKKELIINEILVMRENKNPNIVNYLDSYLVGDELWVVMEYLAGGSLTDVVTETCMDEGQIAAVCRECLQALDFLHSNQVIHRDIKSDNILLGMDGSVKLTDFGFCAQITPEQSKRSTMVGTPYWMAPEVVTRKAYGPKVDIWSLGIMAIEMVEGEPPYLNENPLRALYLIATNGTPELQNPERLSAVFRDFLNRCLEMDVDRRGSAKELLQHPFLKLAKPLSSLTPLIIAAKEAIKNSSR
Serine/threonine-protein kinase PAK 6 (Homo sapiens), sequence (Q9NQU5 whole entry, looked up): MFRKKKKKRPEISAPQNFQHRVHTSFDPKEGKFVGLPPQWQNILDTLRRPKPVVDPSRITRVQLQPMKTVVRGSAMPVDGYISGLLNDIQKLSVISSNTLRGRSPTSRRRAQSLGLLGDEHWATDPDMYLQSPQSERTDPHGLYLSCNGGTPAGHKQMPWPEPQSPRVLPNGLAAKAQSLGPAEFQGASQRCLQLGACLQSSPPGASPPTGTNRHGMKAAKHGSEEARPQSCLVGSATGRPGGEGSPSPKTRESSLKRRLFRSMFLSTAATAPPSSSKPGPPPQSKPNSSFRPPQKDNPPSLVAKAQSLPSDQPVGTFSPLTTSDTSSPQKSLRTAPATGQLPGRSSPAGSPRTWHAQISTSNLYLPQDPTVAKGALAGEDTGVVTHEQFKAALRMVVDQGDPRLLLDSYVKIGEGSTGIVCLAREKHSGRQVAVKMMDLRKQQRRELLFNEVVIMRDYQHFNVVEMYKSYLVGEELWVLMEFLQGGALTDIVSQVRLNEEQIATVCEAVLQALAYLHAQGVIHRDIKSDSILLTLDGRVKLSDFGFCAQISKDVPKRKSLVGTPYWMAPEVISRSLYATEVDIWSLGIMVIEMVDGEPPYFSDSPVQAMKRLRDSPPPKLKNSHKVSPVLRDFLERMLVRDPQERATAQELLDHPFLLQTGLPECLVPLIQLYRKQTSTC
Serine/threonine-protein kinase PAK 5 (Homo sapiens), sequence (Q9P286 whole entry, looked up): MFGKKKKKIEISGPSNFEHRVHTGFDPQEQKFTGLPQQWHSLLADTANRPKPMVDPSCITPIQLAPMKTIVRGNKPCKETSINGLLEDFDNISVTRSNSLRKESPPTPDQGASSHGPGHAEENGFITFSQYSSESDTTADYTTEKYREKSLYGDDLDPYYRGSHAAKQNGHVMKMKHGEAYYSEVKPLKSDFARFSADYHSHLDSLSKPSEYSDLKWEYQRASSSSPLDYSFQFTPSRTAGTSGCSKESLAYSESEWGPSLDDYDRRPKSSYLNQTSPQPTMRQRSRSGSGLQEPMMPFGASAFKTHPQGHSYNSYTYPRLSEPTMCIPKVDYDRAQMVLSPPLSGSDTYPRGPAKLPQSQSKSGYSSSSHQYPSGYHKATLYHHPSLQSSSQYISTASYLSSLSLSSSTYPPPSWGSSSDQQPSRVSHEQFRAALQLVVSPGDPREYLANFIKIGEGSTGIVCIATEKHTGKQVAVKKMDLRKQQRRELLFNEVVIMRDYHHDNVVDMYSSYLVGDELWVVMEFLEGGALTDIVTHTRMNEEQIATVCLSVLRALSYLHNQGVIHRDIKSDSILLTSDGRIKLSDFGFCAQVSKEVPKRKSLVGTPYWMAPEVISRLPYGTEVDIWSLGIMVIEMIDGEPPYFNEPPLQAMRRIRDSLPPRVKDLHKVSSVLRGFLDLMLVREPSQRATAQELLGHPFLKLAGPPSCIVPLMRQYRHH

SMILES | inhibition [1] [%] | inhibition [2] [%] | inhibition [3] [%] | inhibition [4] [%] | inhibition [5] [%] | inhibition [6] [%] | inhibition [7] [%] | inhibition [8] [%] | inhibition [9] [%] | inhibition [10] [%] | inhibition [11] [%] | inhibition [12] [%] | inhibition [13] [%] | inhibition [14] [%] | inhibition [15] [%] | inhibition [16] [%] | inhibition [17] [%] | inhibition [18] [%] | inhibition [19] [%] | inhibition [20] [%]
CS(=O)(=O)Nc1ccc(N/C=C2\C(=O)Nc3ccccc32)cc1 | -0.36 | -4.5 | -3.06 | -1.89 | -3.37 | -3.72 | -2.59 | -2.35 | 0.84 | -9.71 | -8.06 | -0.28 | 3.16 | -0.26 | 10.9 | 1.98 | 16.4 | 1.09 | 11 | 0.68
Cc1ccc(C(=O)NC2CCCCC2)cc1-c1ccc(C(=O)NCC2CC2)cc1 | -1.45 | 6.65 | 4.6 | 2.09 | 1.97 | 4.22 | 4.44 | 4.34 | 13.6 | -2.81 | -8.15 | 0.94 | -0.03 | 4.41 | 0.31 | 3.58 | 2.26 | 3.13 | 2.92 | 1.36
CS(=O)(=O)CCNCc1nc(-c2ccc3ncnc(Nc4ccc(F)c(Cl)c4)c3c2)cs1 | 0.43 | 2.77 | 4.21 | 1.56 | 1.25 | 2 | 3.08 | 2.01 | 8.16 | 5.79 | 0.67 | 2.57 | 10.6 | 5.57 | 16.2 | 0.97 | 12.9 | 3.6 | 16 | 1.06
CCn1c(-c2nonc2N)nc2c(C#CC(C)(C)O)nc(CN3CCCC3)cc21 | 7.65 | 0.14 | 2.33 | -2.93 | -0.92 | -0.82 | 0.31 | -4.5 | -1.51 | 10.8 | -0.08 | 0.01 | 0.44 | 0.09 | 0.68 | -0.36 | 2.83 | 0.06 | 3.09 | -0.43
NC(=O)c1ccc(-c2nc(-c3ccccn3)c(-c3ccc4c(c3)OCO4)[nH]2)cc1 | 2.93 | 4.04 | 5.77 | 0.67 | 1.08 | 2.68 | 2.97 | -3.79 | -0.72 | -8.04 | -5.81 | 3.49 | 4.45 | 1.34 | 6.63 | 0.6 | 3.86 | 0.7 | 3.91 | 1.95
Cc1nnc(-c2ccc(C)c(-c3ccc(C(=O)Nc4cccc(C#N)c4)cc3)c2)o1 | -0.56 | 5.8 | 1.41 | 0.71 | 0.48 | 2.48 | 2.15 | 0.22 | -1.12 | -9.89 | -7.37 | 2 | 4.21 | -0.02 | 3.51 | -0.06 | 2.91 | 3.04 | 4.21 | 1.53
COC(=O)Nc1nc2cc(Oc3cccc(NC(=O)Nc4cc(C(F)(F)F)ccc4F)c3)ccc2[nH]1 | 1.92 | 3.97 | -1.03 | -1.19 | 0.23 | -1.11 | -1.11 | 0.91 | -5.17 | 6.44 | -6.76 | 0.37 | 7.39 | 9.03 | 41.7 | 34.8 | 69.3 | 32.1 | 68.6 | 2.28
